Measured values from PubChem BioAssay (NCI).
About 83,000 compounds went through this panel and 20% of them were active in at least one assay; those are over-represented in the sample as a whole.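 96-well plates, one dose, 48 hours. Percent growth reported; active if below 10.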 Active and inactive are the calls of the source.

Key:
Experiment in all cases: NCI-60 one-dose screen, 48 h (100 = growth as untreated, 0 = no growth, -100 = all killed)
Conditions in all cases: 10 µM unless noted
NCI-H23 lung = tested on: NCI-H23 lung
NCI-H226 lung = tested on: NCI-H226 lung
NCI-H322M lung = tested on: NCI-H322M lung
HOP-62 NSCLC = tested on: HOP-62 NSCLC
NCI-H460 lung = tested on: NCI-H460 lung
HOP-92 NSCLC = tested on: HOP-92 NSCLC
NCI-H522 lung = tested on: NCI-H522 lung
A549/ATCC NSCLC = tested on: A549/ATCC NSCLC
786-0 renal = tested on: 786-0 renal
COLO 205 colon = tested on: COLO 205 colon

Measured: growth

O=C1NC(=S)/C(=C/c2cn(-c3ccccc3)nc2-c2ccccc2)S1
inactive: NCI-H23 lung 12.5% | NCI-H226 lung 34.1% | NCI-H322M lung 31.7% | HOP-62 NSCLC 72.6% | HOP-92 NSCLC 13.7% | A549/ATCC NSCLC 17.7% | 786-0 renal 20.8% | COLO 205 colon 33.2%
active: NCI-H460 lung 9.19% | NCI-H522 lung -9.92%

CC1=C(C(=O)Nc2ccccc2)C(c2cccc3ccccc23)n2c(nc3ccccc32)N1 (stereo not given)
active: NCI-H226 lung -39.8% | HOP-62 NSCLC -61.9% | HOP-92 NSCLC 1.76% | 786-0 renal 6.29%
inactive: NCI-H23 lung 76.7% | NCI-H322M lung 44% | NCI-H460 lung 27.6% | NCI-H522 lung 63.6% | A549/ATCC NSCLC 28.2% | COLO 205 colon 95.2%

Cc1cc(C)c2[nH]c(=O)c(C(c3nnnn3Cc3ccc4c(c3)OCO4)N3CCN(C)CC3)cc2c1 (stereo not given)
inactive: NCI-H23 lung 105% | NCI-H226 lung 102% | NCI-H322M lung 107% | HOP-62 NSCLC 111% | NCI-H460 lung 112% | HOP-92 NSCLC 99.9% | NCI-H522 lung 120% | A549/ATCC NSCLC 105% | 786-0 renal 97.9% | COLO 205 colon 114%

O=C1N/C(=N\c2nccs2)S/C1=C\c1ccc([N+](=O)[O-])cc1
active: NCI-H226 lung 6.47% | NCI-H460 lung 8.33% | NCI-H522 lung -1.75% | A549/ATCC NSCLC 9.8%
inactive: NCI-H23 lung 32.7% | NCI-H322M lung 23.2% | HOP-62 NSCLC 37.4% | HOP-92 NSCLC 16.7% | 786-0 renal 19.7% | COLO 205 colon 23.2%

C=CC(=O)N1CCN(c2ccc3nc4c(nc3c2C(F)(F)F)C(=O)c2ncccc2C4=O)CC1
inactive: NCI-H226 lung 63.8% | NCI-H322M lung 10.2% | HOP-62 NSCLC 39.9% | 786-0 renal 22%
active: NCI-H23 lung -61.5% | NCI-H460 lung -34.3% | HOP-92 NSCLC -3.31% | NCI-H522 lung -8.31% | A549/ATCC NSCLC 2.38% | COLO 205 colon -22.8%

C#CCN(C)CCCOc1ccc(N(CC)C(=O)c2cc(C(C)C)c(O)cc2O)cc1Cl
inactive: NCI-H322M lung 23.4% | HOP-62 NSCLC 26% | A549/ATCC NSCLC 15.9% | 786-0 renal 21.6%
active: NCI-H23 lung -5.94% | NCI-H226 lung -13.8% | NCI-H460 lung -52.4% | HOP-92 NSCLC -44.6% | NCI-H522 lung -14.9% | COLO 205 colon 4.62%

COc1ccc(Nc2ncnc3sc4c(c23)CCN(Cc2ccccc2)C4)cc1
inactive: NCI-H23 lung 91.8% | NCI-H226 lung 84.3% | NCI-H322M lung 93.7% | HOP-62 NSCLC 81.9% | NCI-H460 lung 71% | HOP-92 NSCLC 85.7% | NCI-H522 lung 63.2% | A549/ATCC NSCLC 77.3% | 786-0 renal 76.4% | COLO 205 colon 106%

CN(C)c1nc(NCCNS(=O)(=O)c2ccc(C(=O)/C=C/c3ccc(F)cc3)cc2)nc(N2CCOCC2)n1
active: A549/ATCC NSCLC 7.37% | 786-0 renal -55.7%
inactive: NCI-H23 lung 50.9% | NCI-H226 lung 74% | NCI-H322M lung 84.4% | HOP-62 NSCLC 76.2% | NCI-H460 lung 78.5% | HOP-92 NSCLC 77.8% | NCI-H522 lung 28.7% | COLO 205 colon 35%

C[C@@H](Nc1c(C#N)cnc2ccc(-c3cnc4[nH]ncc4c3)cc12)c1ccccc1
active: NCI-H226 lung -1.92% | NCI-H322M lung -2.29% | HOP-92 NSCLC -11.3% | A549/ATCC NSCLC 5.68%
inactive: NCI-H23 lung 21% | HOP-62 NSCLC 35.4% | NCI-H460 lung 15.4% | NCI-H522 lung 13.1% | 786-0 renal 11% | COLO 205 colon 84.2%

COc1sc(/C=N/NC(=O)c2[nH]c3ccc(Br)cc3c2-c2ccccc2)cc1Br
active: NCI-H23 lung -14.1% | NCI-H460 lung -7.71% | NCI-H522 lung -35.8% | A549/ATCC NSCLC 6.26% | 786-0 renal -1.7% | COLO 205 colon 0.155%
inactive: NCI-H226 lung 14.7% | NCI-H322M lung 31.4% | HOP-62 NSCLC 12.2% | HOP-92 NSCLC 63.7%

Nc1cc(-c2c[nH]c3ccc(Br)cc23)nc2cc(-c3c[nH]c4ccccc34)nn12
active: NCI-H23 lung -68.9% | NCI-H226 lung 3.69% | NCI-H322M lung -18.8% | HOP-62 NSCLC -61.9% | NCI-H460 lung -53.1% | HOP-92 NSCLC -50.8% | NCI-H522 lung -77% | A549/ATCC NSCLC -47.2% | 786-0 renal -68.2% | COLO 205 colon -87%

Cc1ccc(S(=O)(=O)Nc2ccc(-c3ccc4c(c3)NC(=O)/C4=C\c3ccc[nH]3)cc2)cc1
inactive: NCI-H23 lung 33.8% | NCI-H226 lung 94% | NCI-H322M lung 68.3% | HOP-62 NSCLC 96.5% | NCI-H460 lung 22% | HOP-92 NSCLC 93.4% | NCI-H522 lung 87.2% | A549/ATCC NSCLC 52.8% | 786-0 renal 101% | COLO 205 colon 93.3%

COC(=O)c1cc(C(=O)C(F)(F)F)n2c3ccccc3c3ccccc3c12
inactive: NCI-H23 lung 83.6% | NCI-H226 lung 52.6% | NCI-H322M lung 90.8% | HOP-62 NSCLC 41.1% | NCI-H460 lung 62.1% | HOP-92 NSCLC 59.2% | NCI-H522 lung 96% | A549/ATCC NSCLC 92.8% | 786-0 renal 24.2% | COLO 205 colon 79.7%

COC(=O)CSC1=C(C)C(=O)C(OC)=C(OC)C1=O
inactive: NCI-H23 lung 94.3% | NCI-H226 lung 93.1% | NCI-H322M lung 93.1% | HOP-62 NSCLC 85.3% | NCI-H460 lung 96.8% | HOP-92 NSCLC 75.5% | NCI-H522 lung 72.2% | A549/ATCC NSCLC 90.4% | 786-0 renal 99.9% | COLO 205 colon 102%
